# In the library only some 3.5% were active in any assay of this set; here they are far more common.
# TEAD-YAP block: TEAD-YAP interaction inhibition; inhibition, % at 9.12 µM; HEK-TIYL cells, TEAD-Gal4/YAP UAS-luciferase luminescence; AID 1259422; 1.4% of 640,000 active; in the data active = inhibition above about 32%;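 note: 0% = median of test compound wells and 100% = reference inhibitor wells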
# FBW7 act: human FBW7 E3 ligase activation, primary screen | 0.13% of 650,000 active | AID 1259310 | AlphaScreen FBW7–phospho-cyclin E peptide binding, activator screen | normalized activity (activation), % at 26.1 µM; in the data active = normalized activity above about 1.9%;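 note: purified mutant Fbw7 with reduced substrate affinity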
# GPR151 activ: activators of human GPR151 | Q8TDV0 | PathHunter beta-arrestin GPR151 cells, luminescence | activation, % at 11.2 µM | 1% of 650,000 active | AID 1508602; in the data active = activation above about 4.9%;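 note: 0% = median of compound wells and 100% = cells with positive control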
# Target sequence (Q8TDV0 whole entry, looked up): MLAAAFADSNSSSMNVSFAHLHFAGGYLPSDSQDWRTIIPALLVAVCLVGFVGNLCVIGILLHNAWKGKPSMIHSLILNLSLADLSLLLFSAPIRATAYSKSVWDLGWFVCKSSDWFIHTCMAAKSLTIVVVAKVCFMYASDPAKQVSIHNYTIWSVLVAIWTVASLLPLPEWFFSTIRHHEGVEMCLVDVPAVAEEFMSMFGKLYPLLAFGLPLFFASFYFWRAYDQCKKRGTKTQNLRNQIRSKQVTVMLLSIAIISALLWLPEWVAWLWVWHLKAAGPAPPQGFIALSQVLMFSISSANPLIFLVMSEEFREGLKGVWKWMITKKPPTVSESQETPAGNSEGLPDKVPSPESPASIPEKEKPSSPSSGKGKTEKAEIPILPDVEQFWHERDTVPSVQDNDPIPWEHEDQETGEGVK
# MITF primary: human MITF inhibition, primary screen; O75030; AlphaScreen MITF homodimerization, bead proximity signal; inhibition, % at 2.6 µM; 0.91% of 650,000 active; AID 1259374; in the data active = inhibition above about 50%;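 note: 0% = vehicle wells with protein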
# GPR151 conf act: human GPR151 activation, confirmation screen; AID 1508609; shares compounds with GPR151 activ; 6,700 tested, under 10 active; GPR151 PathHunter beta-arrestin cells, luminescence, 90 min; % of EA-reagent control over plate median; activation, % at 11.2 µM;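 active = mean percent activation across replicates above the confirmation screen cutoff of 4.91%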
# GPR119 counter: activates human GPR119 in a GPR151 counter-screen; shares compounds with GPR151 activ; GPR119 PathHunter beta-arrestin cells, luminescence, 90 min; 0 = compound-well median, 100 = enzyme-acceptor control; activation, % at 11.2 µM; 0.3% of 6,700 active; AID 1508611;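 active = mean percent activation in the counterscreen above 29.09%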;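 note: counterscreen on off-target GPR119 to flag nonselective hits from the GPR151 activator screen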
# An asterisk follows results filed as active; x = no result shown; ! = not confirmed by another sample.
SMILES,TEAD-YAP block,FBW7 act,GPR151 activ,MITF primary,GPR151 conf act,GPR119 counter
CCOc1ccc(N2C3=C(C(=O)CC(C)(C)C3)C(c3ccc(C(=O)OC)cc3)C3=C2CC(C)(C)CC3=O)cc1,-9,0,1,2,x,x
Nc1cccc(C(=O)OCC(=O)NC2CCCc3ccccc32)c1 (stereo not drawn),9,0,5.2*,4,-1,-2
COc1ccc(-n2cc(-c3ccc(Cl)cc3)[n+]3c2SCCC3)cc1,26,0,-1,-1,x,x
COc1cccc(-c2ccc(OCCCc3ccccn3)nc2)c1,-40,0,5.8*,6,0,3
Cc1ccc(S(=O)(=O)/N=c2\sc(C3=c4ccccc4=NC3=O)c(O)n2C)cc1,13,0,6.8*,5,0,-1
O=C(Nc1c2c(nn1-c1ccc(Cl)cc1)CS(=O)(=O)C2)c1ccc(Cl)cc1,2,0,1,-1,x,x
COc1ccc(S(=O)(=O)Nc2ccc(I)cc2)cc1C,4,0,6.8*,2,0,-8
Cc1cc(C(=O)/C=C/c2ccc(OCC(=O)O)cc2)c(C)s1,4,0,6.1*,2,0,-4
CC(=O)C1=C(O)C(=O)N(c2nc3ccccc3s2)C1c1ccccc1F (stereo not drawn),-77,0,1,15,x,x
CCc1ccc(/C=C2/NC(=O)N(Cc3ccccc3F)C2=O)cc1,-14,0,0,6,x,x
Cc1ccc(Cn2c(SCC(=O)C(C)(C)C)nc3ccsc3c2=O)cc1,-3,0,5.0*,7,1,8
Brc1ccc(-c2c[n+]3c(n2-c2ccccc2)SCC3)cc1,3,0,-1,-11,x,x
NS(=O)(=O)c1ccc(CNC(=O)Nc2ccc(Br)cc2Cl)cc1,-9,0,8.7*,12,-1,-14
Cc1cccc(N2CCN(C(=O)c3ccc4c(c3)NC(=O)c3ccccc3N4)CC2C)c1 (stereo not drawn),-4,0,2,1,x,x
COC(=O)c1cnn(C(=O)c2ccc(OC)cc2)c1N,-4,0,6.2*,6,0,0
CCOC(=O)CSc1nc2cc(C(=O)NC3CCCCC3)ccc2c(=O)n1CCc1ccccc1,13,0,5.1*,17,0,-1
O=C1N(C2CCCC2)C[C@@H]2C[C@@H](c3cccn3-c3nccs3)N3CCC[C@@]123,4,0,6.4*,6,1,5
CCn1nnc2c(Nc3cccc(C)c3)ncnc21,-61,0,-3,-1,x,x
CN1CCCC(n2nc(Cc3ccc(Cl)cc3)c3ccccc3c2=O)CC1 (stereo not drawn),3,0,5.4*!,-20,2,28
COc1ccc(CN2CCN(C(=O)c3sc4ncn(Cc5ccccc5Cl)c(=O)c4c3C)CC2)c(OC)c1OC,2,0,0,9,x,x
COc1ccc2sc(N(Cc3cccnc3)C(=O)c3ccccc3[N+](=O)[O-])nc2c1,-1,0,8.6*,-3,-1,-1
O=C(O)c1cc([N+](=O)[O-])cc([N+](=O)[O-])c1N1CCN(CCO)CC1,8,0,5.3*,17,1,8
C1CN(c2nc3nonc3nc2N2CCSCC2)CCO1,0,0,8.9*,4,1,-1
CN(C)c1ccc(/C=C2\N=C(c3ccccc3F)OC2=O)cc1,-25,0,2,5,x,x
C/C(Cl)=C/Cn1c(NCCc2ccccc2)nc2c1c(=O)n(C)c(=O)n2C,6,0,0,-1,x,x
SMILES,TEAD-YAP block,FBW7 act,GPR151 activ,MITF primary,GPR151 conf act,GPR119 counter
CC(C)CCNC(=O)c1c(O)c2cccc3c2n(c1=O)CC3,-2,0,7.0*,1,0,-11
CCCCSc1nc(-c2cccs2)cc(C(F)(F)F)c1C#N,-2,0,0,0,x,x
CC(C)[C@@H](CO)n1c(=O)[nH]c2ncc(-c3cccc(O)c3)nc21,-9,0,0,1,x,x
N#Cc1ccc(CN2CCOCC2)cc1,8,0,0,10,x,x
COc1cccc(C=Nc2ccc(C)c(F)c2)c1O,7,0,5.8*,-2,0,11
O=C(CCCCl)Nc1nnc(-c2cccc([N+](=O)[O-])c2)s1,-9,0,0,-4,x,x
O=C1CCC(CCNCc2cccnc2)N1CC1(c2ccccc2)CCOCC1 (stereo not drawn),0,0,0,1,x,x
O=C(Nc1nc2n(n1)C(c1ccc(F)cc1)CC(c1ccccc1)N2)c1cccnc1 (stereo not drawn),13,0,5.7*,3,0,4
Cc1cc(OCC(=O)NCCO)ccc1Cl,-2,0,0,-1,x,x
CCC(=O)NC(=S)Nc1ccc(NC(=O)c2ccc(OC)cc2)cc1,8,0,6.6*,-9,0,7
CCCN(CCC)CCN1C(=O)C2C(C(=O)Nc3ccc(F)c(Cl)c3)C3C=CC2(O3)C1C(=O)NC1CCCC(C)C1C (stereo not drawn),9,0,6.9*,1,1,-1
Cc1ccc2c(c1)CN(CCNC(=O)CCc1ccc(=O)[nH]n1)CC(C)O2 (stereo not drawn),-6,0,5.3*,-7,0,0
COc1ccc(-n2nc(C(=O)Nc3cc(Cl)ccc3OC)c3ccccc3c2=O)c(OC)c1,-6,0,-2,-2,x,x
Cc1cc(NS(=O)(=O)N(C)C)ccc1C(C)C,-6,0,1,6,x,x
O=S(=O)(NCc1ccccn1)c1ccc(-c2ccc(S(=O)(=O)NCc3ccccn3)cc2)cc1,12,0,0,7,x,x
COCC(C)NCC(O)COc1cc(Cl)ccc1Cl (stereo not drawn),2,0,14*,18,1,7
O=C1c2ccccc2-c2ncnc3c(S(=O)(=O)O)cc(O)c1c23,4,0,2,3,x,x
COCC(=O)NCCNc1nc2ccc(OC)cc2cc1C#N,-11,0,7.2*,6,1,-1
O=C1/C(=C\c2cccnc2)Oc2cc(O)ccc21,9,0,1,-29,x,x
Cc1cccc(CSc2nc3ccsc3c(=O)n2Cc2ccc3c(c2)OCO3)c1,-3,0,0,-12,x,x
COc1ccc(CNC(=O)c2cc3c(=O)[nH]c4ccccc4c3n2C)c(OC)c1,-5,0,6.4*,12,-1,-11
CC1CCCC(NC(=O)c2ccc(NC(=O)c3ccc(=O)[nH]c3)cc2)C1C (stereo not drawn),8,0,0,-2,x,x
COc1ccccc1/C=N/NC(=O)NC12CC3CC(CC(C3)C1)C2,9,0,-1,10,x,x
Cc1cc(C)c(S(=O)(=O)Nc2cc3c4c(c2)CC(=O)N4CCC3)c(C)c1,5,0,5.0*,2,0,-3
CCc1ccccc1NC(=S)N(Cc1cccc(Br)c1)CC1CCC(C(=O)O)CC1 (stereo not drawn),11,0,7.9*,2,0,8
COc1ccc(C=O)cc1OS(=O)(=O)c1ccc(Cl)cc1,25,0,-1,4,x,x
CC1CN(c2ncnc(N)c2[N+](=O)[O-])CC(C)O1 (stereo not drawn),28,0,0,9,x,x
